# Source: the supplement of paper PMC9694430
# Structures can show the parent of a compound that is named as a salt.
# System: LOC_OS03G50450-cb001
# Experiment: thermal shift delta Tm vs DMSO control; higher = stronger stabilization (binding)
# Details: 12.5 µM; protein concentration 2 µM
# Procedure, shortened: (§1)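 Heating from 25°C to 95°C at 0.05°C/s, fluorescence was recorded for 19.5 μl wells of 2 μM E. coli-expressed, purified rice kinase domain in 100 mM potassium phosphate pH 7.5, 150 mM NaCl, 10% glycerol and 5 × SYPRO Orange with compound in DMSO. Boltzmann fits gave melting temperatures for this differential scanning fluorimetry assay. The shift reported is the mean of three replicates against the DMSO-only protein.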
# 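Also: purified Escherichia coli-expressed rice kinase domain construct.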
row,Compound,thermal shift delta Tm
1,Cc1cc(NC(=O)c2cccc(NC(=O)/C=C/CN(C)C)c2)ccc1Nc1nccc(-c2cccnc2)n1,1.19 °C
2,Nc1nccc(Oc2ccc(NC(=O)c3c[nH]cc(-c4ccc(F)cc4)c3=O)cc2F)c1Cl,0.31 °C
3,COc1ccc(/C=C/C(=O)C2(C(=O)/C=C/c3ccc(OC)c(OC)c3)CCCCC2)cc1OC,0.8 °C
4,CC(C)CC(=O)Nc1n[nH]c2c1CN(C(=O)C1CCN(C)CC1)C2(C)C,0.29 °C

# System: LOC_OS03G50810-cb003
# Experiment: as above
# Details: 12.5 µM; protein concentration 2 µM
# Procedure, shortened: as §1
row,Compound,thermal shift delta Tm
1,CCn1c(=O)c(-c2ccc(-c3cncs3)cc2Cl)cc2cnc(Nc3ccc(N4CCN(C)CC4)cc3)nc21,0.27 °C
2,CNC(=O)c1cccc(-c2ccc3c(N4CCOC[C@@H]4C)nc(N4CCOC[C@@H]4C)nc3n2)c1 [Vistusertib (AZD2014)],0.06 °C
3,CC(C)S(=O)(=O)c1ccc2nccc(Nc3ccc4scnc4c3)c2c1,0.61 °C
4,Cn1cc(-c2ccc3ncc(Cc4ccc5ncccc5c4)n3n2)cn1,0.44 °C
5,N#Cc1ccc2ncnc(NCCc3ccccc3)c2c1 [Senexin A],0.83 °C
6,O=C1NC(=O)/C(=C/c2ccc3nccc(-c4ccncc4)c3c2)S1,0.4 °C
7,Cn1cnc2c(F)c(Nc3ccc(Br)cc3F)c(C(=O)NOCCO)cc21,0.44 °C
8,Cc1cc(Nc2ncc(Cl)c(Nc3ccccc3S(=O)(=O)C(C)C)n2)c(OC(C)C)cc1C1CCNCC1 [Ceritinib (LDK378)],0.58 °C
9,Cc1nc2ccc(-n3ncc(C(=O)c4cc5ccccc5[nH]4)c3N)cc2[nH]1,0.75 °C
10,C=C[C@@](C)(/C=C/c1ccc(O)cc1)CCC=C(C)C [Bakuchiol],0.28 °C
11,"C=CC(=O)Nc1cccc(Nc2nc(Nc3ccc(N4CCN(C(C)=O)CC4)cc3OC)ncc2C(F)(F)F)c1 [Rociletinib (CO-1686, AVL-301)]",2.22 °C
12,"CCCS(=O)(=O)Nc1ccc(F)c(C(=O)c2c[nH]c3ncc(-c4ccc(Cl)cc4)cc23)c1F [Vemurafenib (PLX4032, RG7204)]",2.6 °C
13,COc1cc(OC)c(C=C2C(=O)Nc3ccccc32)c(OC)c1,-0.06 °C
14,CCN(CC)CCCC(C)Nc1nc(C)cc(Nc2ccc3nc(C)cc(N)c3c2)n1 (configuration not stated),0.25 °C
15,CN1CC(O)C2=C/C(=N/NC(N)=O)C(=O)C=C21 (configuration not stated) [Carbazochrome],0.41 °C
16,Cc1cc(Nc2cc(N3CCN(C)CC3)nc(/C=C/c3ccccc3)n2)n[nH]1,7.16 °C
17,Cc1ccc(NC(=O)Nc2cc(C(F)(F)F)ccc2F)cc1Nc1ccc2c(c1)NC(=O)/C2=C\c1ccc[nH]1,1.99 °C
18,CO[C@H]1C[C@@H]2CC[C@@H](C)[C@@](O)(O2)C(=O)C(=O)N2CCCC[C@H]2C(=O)O[C@H]([C@H](C)C[C@@H]2CC[C@@H](O)[C@H](OC)C2)CC(=O)[C@H](C)/C=C(\C)[C@@H](O)[C@@H](OC)C(=O)[C@H](C)C[C@H](C)/C=C/C=C/C=C/1C [Rapamycin (Sirolimus)],-0.04 °C
19,C[S+]([O-])c1ccc(-c2nc(-c3ccc(F)cc3)c(-c3ccncc3)[nH]2)cc1 (configuration not stated),0.32 °C

row,Compound,thermal shift delta Tm
1,CO[C@H]1CC[C@H](N2C(=O)CNc3ncc(-c4ccc(C(C)(C)O)nc4)nc32)CC1,0.18 °C
2,O=C(Nc1ccccc1C(=O)NC1CCCCNC1=O)c1cc2ccccc2s1 (configuration not stated),0.43 °C
3,CCN1CCN(Cc2ccc(-c3cc4c(N[C@H](C)c5ccccc5)ncnc4[nH]3)cc2)CC1,1.13 °C
4,Cc1cnc(NC(=O)Nc2cc(Br)c(C)cc2OC[C@@H]2CNCCO2)cn1,2.11 °C
5,Cc1ccc(NC(=O)c2ccc(CN3CCN(C)CC3)cc2)cc1Nc1nccc(-c2cccnc2)n1 [Imatinib Mesylate (STI571)],0.09 °C
6,NC(=O)c1ccc(N(C(N)=O)c2c(F)cccc2F)nc1-c1ccc(F)cc1F,0.25 °C
7,Cc1nc(-c2cn3c(n2)-c2ccc(-c4cnn(C(C)(C)C(N)=O)c4)cc2OCC3)n(C(C)C)n1 [Taselisib (GDC 0032)],-0.05 °C
8,COc1cc(N2CCC(N(C)C)CC2)ccc1Nc1ncc(Cl)c(Nc2ccccc2P(C)(C)=O)n1,5.58 °C
9,COc1cc2c(Nc3ccc(NC(=O)c4ccccc4)cc3)ncnc2cc1OCCCN1CCOCC1,1.85 °C
10,CNC(=O)c1cc(Oc2ccc(NC(=O)Nc3cc(C(C)(C)C)nn3-c3ccc4ncccc4c3)c(F)c2)ccn1 [Rebastinib (DCC-2036)],5.06 °C
11,CC(C)(CO)n1cc(C(=O)c2cncc(NC(=O)Cc3ccc(Cl)cn3)c2)c2cnc(N)nc21,0.51 °C
12,CS(=O)(=O)N1CCN(Cc2cc3nc(-c4cccc5[nH]ncc45)nc(N4CCOCC4)c3s2)CC1 [Pictilisib (GDC-0941)],1.56 °C
13,C[C@@H]1COC(Nc2ccc3ncnc(Nc4ccc(OCc5nccs5)c(Cl)c4)c3c2)=N1 [Varlitinib],0.41 °C
14,COc1cc(Nc2ncc(F)c(Nc3ccc4c(n3)NC(=O)C(C)(C)O4)n2)cc(OC)c1OC,5.15 °C
15,CC(C)n1nc(-c2ccc3oc(N)nc3c2)c2c(N)ncnc21,0.61 °C
16,Cc1cc(NC(=O)c2cccc(NC(=O)/C=C/CN(C)C)c2)ccc1Nc1nccc(-c2cccnc2)n1,1.1 °C
17,Nc1nccc(Oc2ccc(NC(=O)c3c[nH]cc(-c4ccc(F)cc4)c3=O)cc2F)c1Cl,1.15 °C
18,COc1ccc(/C=C/C(=O)C2(C(=O)/C=C/c3ccc(OC)c(OC)c3)CCCCC2)cc1OC,-0.01 °C
19,CC(C)CC(=O)Nc1n[nH]c2c1CN(C(=O)C1CCN(C)CC1)C2(C)C,1.12 °C
